Source: PubChem BioAssay (Tox21)
Records with an inconclusive call do not appear. A number with no mark means an inactive call. Calls follow the shape of the dose curve; as a rule, active = well fitted inhibition curve with a large enough effect in the signal ratio in the repeat runs (not every such curve was filed as active); inconclusive = weak or mixed curves, or effect the other way; inactive = no such curve, though single readings can be large or run the other way; the % refers to the signal ratio.

target: Peroxisome proliferator-activated receptor delta (Homo sapiens) (UniProt Q03181); experiment: qHTS assay to identify small molecule antagonists of the peroxisome proliferator-activated receptor delta (PPARd) signaling pathway (AID 743215); settings: HEK293H PPARd-UAS-bla, beta-lactamase FRET ratio, antagonist, 17 h; series mostly up to 62 µM; ratio activity, negative = inhibition: at the top concentration;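 also: cells stimulated with agonist L165041 at 300 nM final during compound exposure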
Source text: U.S. Tox21 Program National Center for Advancing Translational Sciences [NCATS] NIH Chemical Genomics Center [NCGC] U.S. Environmental Protection Agency [EPA] National Institutes of Environmental Health Sciences [NIEHS] National Toxicology Program [NTP] U.S. Food and Drug Administration [FDA] Tox21 Assay Overview: The peroxisome proliferator-activated receptors (PPARs) are lipid-activated transcription factors of the nuclear receptor superfamily with three distinct subtypes namely PPAR alpha, PPAR delta (PPARd) and PPAR gamma. All these subtypes heterodimerizes with Retinoid X receptor (RXR) and have different physiological functions. […] To identify the compounds that inhibit PPAR-delta signaling, GeneBLAzer PPAR delta UAS-bla HEK293H cell line (Invitrogen, Carlsbad, CA, USA) containing a beta-lactamase reporter gene under the control of an Upstream Activator Sequence (UAS) was used to screen the Tox21 compound library.
Tox21 Assay Protocol Summary: PPARd-bla cells were dispensed at 3000 cells/5uL/well in 1536-well black wall/clear bottom plates using a Multidrop Combi (Thermo Fisher Scientific, Waltham, MA) dispenser. After the assay plates were incubated at 37 C and 5% CO2 for 5 h, 23 nL of compounds dissolved in DMSO, positive controls or DMSO only was transferred to the assay plate by a Pintool station (Kalypsys, San Diego, CA), followed by addition of 1ul L165041 (300 nM, final concentration in the wells). The assay plates were incubated at 37 C for 17 h, and then 1 uL of LiveBLAzerTM B/G FRET substrate was added using a Bioraptr Flying Reagent Dispenser (FRD) workstation (Beckman Coulter, Indianapolis, IN, USA). The assay plates were incubated at room temperature for 2 h and fluorescence intensity was measured by an Envision plate reader (PerkinElmer, Shelton, CT).
% is scaled to controls: 0 for no effect and ±100 for the full control effect.

Sequence of Peroxisome proliferator-activated receptor delta (Homo sapiens) (Q03181 whole entry, looked up): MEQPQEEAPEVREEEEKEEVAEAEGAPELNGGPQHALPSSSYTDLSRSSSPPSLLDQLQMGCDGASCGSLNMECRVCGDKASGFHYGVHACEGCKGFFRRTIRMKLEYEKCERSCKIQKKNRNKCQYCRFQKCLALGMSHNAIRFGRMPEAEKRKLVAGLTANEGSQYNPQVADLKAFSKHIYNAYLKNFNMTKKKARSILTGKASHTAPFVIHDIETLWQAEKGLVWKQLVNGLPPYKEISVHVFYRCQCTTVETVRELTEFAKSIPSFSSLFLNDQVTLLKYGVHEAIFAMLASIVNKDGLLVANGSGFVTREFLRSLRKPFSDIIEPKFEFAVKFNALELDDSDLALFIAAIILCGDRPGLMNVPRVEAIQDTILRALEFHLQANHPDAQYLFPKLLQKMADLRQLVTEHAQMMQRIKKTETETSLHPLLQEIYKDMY

SMILES | ratio activity, negative = inhibition
CC(C)CCCCCCN | 6.43%
C=C(C)C(=O)NCCC[N+](C)(C)C | 5.7%
CC(=O)O[C@H](CC(=O)[O-])C[N+](C)(C)C | 1.44%
NS(=O)(=O)c1cc(C2(O)NC(=O)c3ccccc32)ccc1Cl (stereo not given) | -0.745%
COC(=O)CCCC(=O)O | -9.6%
NC(N)=NS(=O)(=O)c1ccc(N)cc1 | 4.19%
C=C(C)C1CC=C(C)C(O)C1 (stereo not given) | -1.39% [at 80.4 µM]
Cc1ccccc1Br | 3.27%
COC(=O)c1ccc(C(=O)OC)c(C(=O)OC)c1 | 7.8%
NCCN1CCNC1=O | 0.778%
Cc1ccc(N)cc1[N+](=O)[O-] | -13.1% [at 80.4 µM]
O=c1[nH]c2ccccc2c(=O)n1CCCl | -1.46%
C1CCCCCCCCCCC1 | -18.7% [at 28.9 µM]
CC(=O)NC(Cc1ccccc1)C(=O)O (stereo not given) | -6%
Nc1nc(F)nc2c1ncn2[C@@H]1O[C@H](CO)[C@@H](O)[C@@H]1O | 0.0324%
CC(C)=CC(=O)O | 11.3%
CC(C=O)Cc1ccc(C(C)C)cc1 (stereo not given) | 3.59%
COc1cc(C)cc(O)c1 | -0.524%
O=C(O)CCNC(=O)c1ccc(N=Nc2ccc(O)c(C(=O)O)c2)cc1 | -0.508%
Cn1ccc2cc3c(cc21)CCN3C(=O)Nc1cccnc1 | -21.2% [at 28.9 µM]

SMILES | ratio activity, negative = inhibition
Cc1ccc(Nc2ccc(O)c3c2C(=O)c2ccccc2C3=O)cc1 | -8.77%
CC(C)(C)N(CCO)CCO | -5.12% [at 80.4 µM]
CC(C)CCOC(=O)CC(C)C | 18.8%
CC(C)[N+](C)(C)CC(O)COc1cccc2ccccc12 (stereo not given) | -3.86%
O=C(O)c1ccc[n+]([O-])c1 | -6.78%
N[C@@H](CS)C(=O)O | 3.19% [at 80.4 µM]
CC(C)CCCC(C)CCCC(C)CCCCC(C)CCCC(C)CCCC(C)C (stereo not given) | -1.3%
Cc1c(C)n(CCN(C)C)c2ccc(C(=O)OCCN(C)C)cc12 | -15.6%
CCCC(=O)O[C@]1(C(=O)CCl)[C@@H](C)C[C@H]2[C@@H]3CCC4=CC(=O)C=C[C@]4(C)[C@@]3(F)C(=O)C[C@@]21C | 14.6%
C1=C\CC/C=C\CC/C=C\CC/1 | 8.08%
CCN1CCCC(OC(=O)C(c2ccccc2)c2ccccc2)C1 (stereo not given) | -20.4%
NCC[C@H](O)C(=O)N[C@@H]1C[C@H](N)[C@@H](O[C@H]2O[C@H](CN)[C@@H](O)[C@H](O)[C@H]2O)[C@H](O)[C@H]1O[C@H]1O[C@H](CO)[C@@H](O)[C@H](N)[C@H]1O | 4.4% [at 0.575 µM]
CN(C)N=Nc1ccccc1 | -1.43%
CCCCCCCCN(C)CCCCCCCC | -5.52% [at 80.4 µM]
CC1(C)OC(=O)Nc2ccc(Br)cc21 | 1.18%
C=CC(=O)N1CCOCC1 | 23.3%
CSc1nc(NC2CC2)nc(NC(C)(C)C)n1 | -0.279%
OCC(O)[C@@H](O)[C@H](O)[C@H](O)CO[C@H]1O[C@H](CO)[C@@H](O)[C@H](O)[C@H]1O (stereo not given in full) | -6.23%
CCOC(=O)Nc1ccc2c(c1)N(C(=O)CCN1CCOCC1)c1ccccc1S2 | -11.3%
CCCCCCC(=O)OCC | 1.79%
